High-throughput results (PubChem BioAssay)
Only some compounds are listed: those with a hit (about 4% of all), similar ones and a draw of the others.
Rv3671c protease = Rv3671c serine protease inhibitors, primary screen, biochemical, fluorescence polarization, M. tuberculosis H37Rv | inhibition, % at 5.96 µM | 320,000 tested, 0.048% active; in the data active means inhibition above about 38%;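 further: extracellular domain of Rv3671c used as enzyme; 0% = enzyme with DMSO and 100% = no enzyme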
GDH-TPI counter-1 = GDH-TPI coupling enzyme inhibitors, primary screen, artefact control for M. tuberculosis FBA inhibitor project, biochemical, absorbance, full deck. inhibition, % at 4.8 µM. 360,000 tested, 1.2% active. AID 588335, 2011. GDH-TPI coupled enzyme counterscreen, NADH absorbance; in the data active means inhibition above about 30%;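 further: 0% = DMSO wells and 100% = wells lacking the enzyme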
Mtb UGM inh = M. tuberculosis UGM enzyme inhibitors, primary screen, biochemical, fluorescence polarization, single point; 320,000 tested, 0.06% active; inhibition, % at 10 µM; UDP-galactopyranose mutase (Mycobacterium tuberculosis (strain ATCC 25618 / H37Rv)), …; purified UGM, fluorescence polarization probe displacement; in the data active means inhibition above about 10%, passing the limit was not always enough
Target sequence (P9WIQ1 whole entry, looked up): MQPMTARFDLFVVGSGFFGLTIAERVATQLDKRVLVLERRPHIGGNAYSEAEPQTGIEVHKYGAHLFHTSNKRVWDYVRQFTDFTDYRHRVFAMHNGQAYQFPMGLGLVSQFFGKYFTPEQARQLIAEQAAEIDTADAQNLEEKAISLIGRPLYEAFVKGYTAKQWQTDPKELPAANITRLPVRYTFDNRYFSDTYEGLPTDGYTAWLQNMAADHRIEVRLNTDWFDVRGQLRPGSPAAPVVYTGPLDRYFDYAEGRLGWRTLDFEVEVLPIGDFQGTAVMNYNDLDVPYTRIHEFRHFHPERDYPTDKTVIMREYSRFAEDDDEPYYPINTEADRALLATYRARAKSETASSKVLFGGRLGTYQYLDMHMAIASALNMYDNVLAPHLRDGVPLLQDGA
RecA splice inh = Mtb RecA intein splicing inhibitors, primary screen, biochemical, fluorescence, HTS. AID 2221, 2009. cell-free RecA intein splicing. inhibition, % (no concentration beside the values). Protein RecA (Mycobacterium tuberculosis (strain ATCC 25618 / H37Rv)), P9WHJ3. 290,000 tested, 0.75% active; in the data active means inhibition above about 30%;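 further: 0% = vehicle wells and 100% = reference inhibitor control wells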
Mtb FBA inh = Mtb FBA enzyme inhibitors, primary screen, biochemical, fluorescence, strain H37Rv; purified M. tuberculosis FBA, fluorescence read-out; inhibition, % at 1 µM; 360,000 tested, 2.3% active; AID 588726, 2011;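 further: 0% = vehicle and 100% = reference inhibitor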
Mtb betalactam = beta-lactam sensitization of Mtb H37Rv, H37Rv | M. tuberculosis H37Rv growth with meropenem, percent inhibition | inhibition, % at 25 µM | 330,000 tested, 0.27% active | AID 434955, 2010; call rule not given here;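 further: growth measured after seven days incubation then overnight dye step; 0% = bacteria only wells and 100% = bacteria with antibiotic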
Mtb FBA inh conf = M. tuberculosis aldolase blockers, biochemical, fluorescence, strain H37Rv, confirmation; shares compounds with Mtb FBA inh; purified M. tuberculosis FBA, fluorescence read-out; inhibition, % at 1 µM; 5,600 tested, 78% active;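 further: 0% = vehicle wells and 100% = reference inhibitor wells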
GDH-TPI counter-2 = GDH-TPI coupling enzyme inhibitors, artefact control for M. tuberculosis FBA inhibitor project, biochemical, fluorescence, high throughput. shares compounds with Mtb FBA inh. GDH-TPI coupled enzyme counterscreen. inhibition, % at 1 µM. 5,600 tested, 81% active. AID 652141, 2013; in the data active means inhibition above about 10%
An asterisk follows results filed as active; . = no result shown; + = active, no number. Unless noted, no stated cut-off is given here; in the data, active means inhibition above about 27%; inactive means the rest.

SMILES | Rv3671c protease | GDH-TPI counter-1 | Mtb UGM inh | RecA splice inh | Mtb FBA inh | Mtb betalactam | Mtb FBA inh conf | GDH-TPI counter-2
CCN(CC)S(=O)(=O)c1ccc(NC(=S)Nc2ccccc2)cc1 | -6 | 16 | -6 | 1 | 2 | 5 | . | .
Oc1ccc(/C=N/n2cc(-c3ccccc3)[nH]c2=S)cc1 | -4 | 17 | -2 | 1 | 42* | -7 | 137* | 117*
CCCCc1cc(=O)oc2cc(C)cc(OCC(=O)NCC3CCC(C(=O)O)CC3)c12 (centres undefined) | 6 | 2 | 5 | -4 | 67* | -7 | 0 | -2
CCOC(=O)CC(=O)CSc1ncnc2c1nnn2-c1ccccc1 | -5 | 7 | 3 | 6 | 0 | 5 | . | .
O=C(N/N=C/c1cn(Cc2ccccc2)c2ccccc12)c1cc(O)cc(O)c1 | . | 22 | -3 | 5 | 4 | 4 | . | .
CC(=O)Nc1ccc2c(c1)[nH]c(=O)c1ccccc12 | . | 20 | . | . | 50* | . | 64* | 45*
Cc1cc(C)nc(NS(=O)(=O)c2ccc(NC(=O)Cc3ccccc3F)cc2)n1 | -5 | 1 | -2 | 0 | 1 | -8 | . | .
Cc1ccc2nc(NCC(N)=O)nc(-c3ccccc3)c2c1 | 4 | . | -4 | -98 | . | 1 | . | .
COc1cccc(C(C)(O)c2nc(-c3ccoc3)cs2)c1 (centres undefined) | . | 2 | . | . | -4 | . | . | .
C=CCN1N=C(/C=C/c2ccc(C)cc2)CCC1=O | 10 | 21 | -2 | 2 | 5 | 2 | . | .
O=C(c1ccccc1)N1CCN(c2ccc(N3CCOCC3)nn2)CC1 | 9 | 1 | 1 | -9 | 32* | -5 | 28* | 30*
N#CCCn1cc(C(N)=O)c(-c2cccs2)n1 | 1 | -6 | -2 | -1 | 29* | 0 | 75* | 63*
FC(F)(F)c1ccccc1Cc1c(-c2cccc(Br)c2)nc2ccc(Br)cn12 | . | . | . | . | -1 | . | . | .
CC1CCN(c2ccc3c(c2)S(=O)(=O)c2cccc(C(=O)NCc4ccc(F)cc4)c2C3=O)CC1 | -1 | -2 | 7 | . | -3 | 6 | . | .
Clc1ccccc1-c1ncc2ccccn12 | 8 | -1 | 0 | 5 | 21 | 3 | . | .
O=c1nc2c(-c3ccccc3F)n[nH]n2c2ccccc12 | 10 | -2 | 2 | 0 | 49* | 12 | 77* | 57*
Cc1c(OC(C)C(=O)NCC(O)c2ccccc2)ccc2c3c(c(=O)oc12)CCCC3 (centres undefined) | 0 | 21 | 2 | 3 | 48* | 0 | + | 197*
COc1cc(NC(=O)COC(=O)[C@@H]2CCCN2S(=O)(=O)c2ccc(Cl)cc2)cc(OC)c1OC | 0 | 8 | 1 | 3 | 6 | 0 | . | .
Cc1c(NC(=O)c2cccc(NC(=O)C(C)Oc3ccccc3)c2)c(=O)n(-c2ccccc2)n1C (centres undefined) | . | 0 | . | . | -2 | . | . | .
CC(C)Nc1nc(-c2ccccc2CO)c2sccc2n1 | . | 9 | . | . | 74* | . | 77* | 58*
CC1CN(CC(O)COC2CCC(C(C)(C)C)CC2)CC(C)O1 (centres undefined) | 3 | -2 | 1 | . | 3 | 1 | . | .
COc1ccc(C2NC(=O)NC3=C2C(=O)CCC3)cc1 (centres undefined) | 0 | -2 | 0 | 0 | 0 | 0 | . | .
CCCCCCCN1C(Nc2ccccc2)=NC[C@@H]1C | -7 | 6 | -1 | . | 4 | -4 | . | .
CC1CCN(C(=O)c2cc3c(=O)n4ccccc4nc3s2)CC1 | 2 | 15 | 2 | -45 | 87* | -5 | 132* | 100*
O=C(COC(=O)c1cc(-c2cccs2)nc2ccccc12)NC1CCS(=O)(=O)C1 (centres undefined) | -11 | 15 | 1 | -90 | 48* | 4 | 44* | 29*
SMILES | Rv3671c protease | GDH-TPI counter-1 | Mtb UGM inh | RecA splice inh | Mtb FBA inh | Mtb betalactam | Mtb FBA inh conf | GDH-TPI counter-2
CCOC(=O)C1=CCN(S(=O)(=O)c2ccccc2F)C1c1ccc(Cl)c(Cl)c1 (centres undefined) | . | . | . | . | -2 | . | . | .
O=C(Nc1cccnc1Cl)c1cc2ccccc2o1 | -8 | -1 | 0 | 0 | -2 | -2 | . | .
COc1ccc(-c2cn3cccc(C)c3n2)cc1F | -6 | -2 | -1 | 1 | 31* | 10 | -4 | -7
O=C(Oc1ccc(-c2ccccc2)cc1)c1ccco1 | . | 7 | . | . | 0 | . | . | .
COc1cccc(NC(=O)CCC(=O)Nc2ccc3nc(N4CCOCC4)cc(C)c3c2)c1 | 1 | -5 | 0 | 1 | 66* | 0 | 125* | 95*
COc1ccc([C@H]2CC(=O)C=C(c3ccc(F)cc3OCc3ccccc3)C2)cc1OC | -10 | 14 | -3 | . | 0 | 13 | . | .
CCN1C(=O)[C@H]2[C@H]3CN=C(SC)N3[C@@](Cc3ccccc3)(C(=O)OC)[C@H]2C1=O | . | 4 | . | . | 6 | . | . | .
Cc1ccc(C(=O)N/C(=C\c2cn(C)c3ccccc23)C(=O)NCCCn2ccnc2)cc1 | -4 | 14 | -3 | -1 | -1 | -3 | . | .
COCCNc1nc(-c2ccc(Cl)cc2C)c2sccc2n1 | . | 18 | . | . | 69* | . | -4 | -4
CN(C)CCNC(=O)c1ccc2c(c1)N(Cc1ccc(F)cc1)CCS2 | -2 | -1 | 4 | -13 | 87* | -1 | -6 | -5
CCN(CC)CC(=O)Nc1c2c(nc3ccccc13)N(C)CC2 | -3 | 12 | 0 | 1 | 48* | 6 | . | +
COc1ccc(NC(=O)c2ccco2)cn1 | 9 | -3 | 3 | -1 | -1 | -5 | . | .
CCN(C(=O)COC(=O)CCCN1C(=O)c2cccc3cccc(c23)C1=O)C1CCS(=O)(=O)C1 (centres undefined) | 10 | 17 | -1 | 0 | 33* | -1 | + | +
Cc1cc(N2CCOCC2)nc2ccc(NC(=O)CCC(=O)N3CCN(c4cccc(C(F)(F)F)c4)CC3)cc12 | -4 | 11 | 2 | 2 | 35* | 75 | 54* | 40*
C=CCOc1c(Br)cc(C2C3=C(CCCC3=O)N(C)C3=C2C(=O)CCC3)cc1OCC | -17 | 14 | 2 | -125 | 58* | 5 | 58* | 41*
Cc1ccc2[nH]c3c(N4CCOCC4)ncnc3c2c1 | 0 | 21 | 1 | 1 | 82* | 0 | 178* | 145*
